Methyltransferases – Primary Screen for Target Class Profiling of Small Molecule Inhibitors of Methyltransferases | purified enzyme, MTase-Glo SAH luminescence; stronger effect = lower value | calls only at 40 µM | 3.9% of 25,000 active; call rule not given here
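Each enzyme was assayed with SAM and its substrate. SAH formation detected by MTase-Glo luminescence; single-point 40 uM screen[…].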
Calls only; i = inactive; + = active, no number. Many of the other results were omitted from the sample, so hits are more common in it than they were.

SMILES | Methyltransferases
NC(Cc1cc(O)c(O)cc1O)C(=O)O (stereo not given) | +
CCOc1ccc(C2c3cccn3-c3ccccc3CN2C(=O)Nc2ccccc2Cl)cc1 (stereo not given) | i
CC1CCCCCC(=O)c2c(O)cc(O)cc2CC(=O)O1 (stereo not given) | i
CCOC(=O)C1CCC(CNC(=O)N2Cc3ccccc3-n3cccc3C2CC)CC1 (stereo not given) | i
CCCCN1[C@@H]2CC[C@H]1CC(OC(c1ccc(F)cc1)c1ccc(F)cc1)C2 (stereo not given in full) | +
O=C1NC(=O)c2c1c1c3ccccc3[nH]c1c1[nH]c3ccccc3c21 | +
CS(=O)(=O)N1C[C@H]2CCN(Cc3ccncc3F)C[C@H]21 | i
COc1ccc(C(C)(C)C)cc1CN[C@H]1C2CCN(CC2)[C@H]1C(c1ccccc1)c1ccccc1 | i
CCC1c2cccn2-c2ccccc2CN1C(=O)Nc1ccc(F)cc1 (stereo not given) | i
CCOc1ccc(C2c3cccn3-c3ccccc3CN2C(=O)Nc2ccc(F)cc2F)cc1 (stereo not given) | i
CN(C)c1ccc(C2c3cccn3-c3ccccc3CN2C(=O)Nc2ccc(F)cc2F)cc1 (stereo not given) | i
NC(=O)CI | +
[Cl-].[Cl][Pt].[NH2-].[NH2-].c1ccncc1 | +
O=P1(N(CCCl)CCCl)NCCCO1 (stereo not given) | i
CCCCCCn1c(=O)c(C(=O)Nc2ccc(C(=O)OCCC)cc2)c(O)c2ccccc21 | i
O=C(NCc1ccccc1)c1cn(C2CNC2)nn1 | i
CSc1ccc(C2c3cccn3-c3ccccc3CN2C(=O)Nc2cc(C)ccc2C)cc1 (stereo not given) | i
COc1cccc(NC(=O)N2Cc3ccccc3-n3cccc3C2c2ccc(N(C)C)cc2)c1 (stereo not given) | i
Cc1cccc(NC(=O)N2Cc3ccccc3-n3cccc3C2c2ccc(F)cc2)c1 (stereo not given) | i
CCOC(=O)Cc1ccc(NC(=O)N2Cc3ccccc3-n3cccc3C2c2ccccc2C)cc1 (stereo not given) | i
CCCN(CCC)C1CCc2ccc(O)cc2C1 (stereo not given) | +
CC1c2cccn2-c2ccccc2CN1C(=O)NCc1ccc(F)cc1 (stereo not given) | i
COc1cc2c(cc1CCc1ccccc1)N(C(=O)C(C)C)CC21CCN(C(C)=O)CC1 | i
CC1Oc2cc3c(-c4c(O)cc(O)c5c(O)c6c(cc45)OC(C)C(C)C6=O)c(O)cc(O)c3c(O)c2C(=O)C1C (stereo not given) | +
CN(C)c1ccc(C2c3cccn3-c3ccccc3CN2C(=O)Nc2cccc(C(F)(F)F)c2)cc1 (stereo not given) | i
SMILES | Methyltransferases
CN(CC[C@H](N)CC(=O)N[C@H]1C=C[C@@H](n2ccc(N)nc2=O)O[C@@H]1C(=O)O)C(=N)N | i
CC(=O)NCCc1c[nH]c2ccccc12 | i
CC(C)(O)/C=C/C(=O)[C@](C)(O)[C@H]1[C@H](O)C[C@@]2(C)[C@@H]3CC=C4[C@@H](C[C@H](O)C(=O)C4(C)C)[C@]3(C)C(=O)C[C@]12C | i
NC(CCP(=O)(O)O)C(=O)O (stereo not given) | i
N[C@@H](Cn1oc(=O)[nH]c1=O)C(=O)O | i
COc1ccc(-c2cc([C@H]3CN4CC[C@H]3C[C@@H]4COC(=O)NC3CCCCC3)nc(C)n2)cc1 | i
COc1ccc(C2c3cccn3-c3ccccc3CN2C(=O)Nc2cc(C)ccc2OC)cc1 (stereo not given) | i
CCC1c2cccn2-c2ccccc2CN1C(=O)Nc1ccc(OC)cc1OC (stereo not given) | i
CC1(C)C(=O)N(c2ccc(C#N)c(C(F)(F)F)c2)C(=O)N1CCCCO | i
CCCN(CCC)C1CCc2cccc(O)c2C1 (stereo not given) | i
COC(=O)C12C(=O)C(C)(O)C(=O)C1(C)C(C)=CC1C34CCC(OC3=O)C(C)(CO)C4CCC12C (stereo not given) | i
NCCc1c[nH]c2ccccc12 | +
Cc1cccc(C2c3cccn3-c3ccccc3CN2C(=O)Nc2ccc(Cl)cc2)c1 (stereo not given) | i
COc1ccc(OC)c(NC(=O)N2Cc3ccccc3-n3cccc3C2c2cccc(C)c2)c1 (stereo not given) | i
CN1CC[C@@]2(C)c3cc(O)ccc3N(C)C12 (stereo not given in full) | +
C=CCN1CCC2(C)c3cc(O)ccc3C[C@H]1[C@H]2C | +
CN(C)c1ccc(C2c3cccn3-c3ccccc3CN2C(=O)NCc2ccc(F)cc2)cc1 (stereo not given) | i
Cc1cccc(C2c3cccn3-c3ccccc3CN2C(=O)Nc2ccc(C)cc2C)c1 (stereo not given) | i
CCc1ccc(C2c3cccn3-c3ccccc3CN2C(=O)Nc2ccccc2C)cc1 (stereo not given) | i
O=C(Nc1ccccc1F)N1Cc2ccccc2-n2cccc2C1c1cccs1 (stereo not given) | i
O=C1NCN(c2ccccc2)C12CCN(CC1COc3ccccc3O1)CC2 (stereo not given) | i
CSc1ccc(C2c3cccn3-c3ccccc3CN2C(=O)NCc2ccco2)cc1 (stereo not given) | i
O=C(Nc1cccc(Br)c1)N1Cc2ccccc2-n2cccc2C1c1ccccc1 (stereo not given) | i
CC(=O)NCCCOc1ccc(C(=O)N2CCC(N3C(=O)CCc4ccccc43)CC2)cc1 | i
Cc1ccc(C2c3cccn3-c3ccccc3CN2C(=O)Nc2cccc(Cl)c2C)cc1 (stereo not given) | i
SMILES | Methyltransferases
COC1=CC(=O)O[C@@H](/C=C/c2ccccc2)C1 | i
Clc1ccc([C@]23CNC[C@H]2C3)cc1Cl | +
CCOC(=O)c1ccccc1NC(=O)N1Cc2ccccc2-n2cccc2C1C (stereo not given) | i
O=C(NCc1ccc(F)cc1)N1Cc2ccccc2-n2cccc2C1c1ccc(Cl)cc1 (stereo not given) | i
CC[C@@H](C)[C@H]1C(=O)O[C@H](C(C)C)C(=O)N(C)[C@@H](C(C)C)C(=O)O[C@H](C(C)C)C(=O)N(C)[C@@H](C(C)C)C(=O)O[C@H](C(C)C)C(=O)N1C | i
O=C(Nc1ccc(Cl)cc1)N1Cc2ccccc2-n2cccc2C1c1ccc(F)cc1 (stereo not given) | i
O=C(NC1CCCC1)N1Cc2ccccc2-n2cccc2C1c1ccc(Cl)cc1 (stereo not given) | i
CN(N=O)c1ccc(O)c(O)c1 | +
CC(C)c1ccc(C2c3cccn3-c3ccccc3CN2C(=O)NCc2ccc(F)cc2)cc1 (stereo not given) | i
COc1ccc2c(c[n+](C)c3c4cc5c(cc4ccc23)OCO5)c1OC | +
CN1C2CCC1CC(OC(=O)c1cc(Cl)cc(Cl)c1)C2 (stereo not given) | i
COc1ccc(C2c3cccn3-c3ccccc3CN2C(=O)Nc2ccccc2OC)cc1 (stereo not given) | i
CCC1c2cccn2-c2ccccc2CN1C(=O)NCCc1ccccc1 (stereo not given) | i
CC(C)[C@@H](CN1CC[C@@](C)(c2cccc(O)c2)[C@@H](C)C1)NC(=O)[C@H]1Cc2ccc(O)cc2CN1 | i
CCC1CN2CCc3cc(OC)c(OC)cc3C2CC1CC1=NCCc2cc(O)c(OC)cc21 (stereo not given) | +
COc1cc(N2CCN(C)CC2)ccc1N | +
Cc1ccc(NC(=O)N2Cc3ccccc3-n3cccc3C2c2ccc(N(C)C)cc2)cc1F (stereo not given) | i

High-throughput results (PubChem)
